This is an account of results in PubChem BioAssay (NCATS).

Inconclusive results are not listed. The source made the active and inactive calls. Unless noted, calls follow the shape of the dose curve; as a rule, active = well fitted curve in the direction sought with a large enough effect; inconclusive = small, poorly fitted or top-dose-only effect, or another doubt; inactive = no such curve, though single readings can be large; an effect the other way counts as inactive or inconclusive.

One test concerns the target Furin (Homo sapiens) (UniProt P09958). The test can be described thus: Furin counterscreen qHTS for Zika virus inhibitors (AID 1347149). Also: nearly all actives have a fitted effect of over 70% in size. Also: potency is read from the fitted curve at half-maximal effect.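 As to activity change, negative = inhibition: purified recombinant full-length human furin enzyme at 5 nM; fluorescence gain from furin cutting a BOC-RVRR-AMC peptide substrate over 15 min; top concentration of the series differs between compounds; plate controls were no-inhibitor control for no effect and no-enzyme control for full effect.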 A digest of the protocol: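 Fluorogenic cleavage of BOC-RVRR-AMC (2 microM final, Km ~15 µM) was monitored (ex 340, em 450 nm) at 37C after 15 min RT preincubation of 5 nM furin with compounds in HEPES pH 7.0 buffer with CaCl2 and Triton X-100. Percent inhibition was fitted to a 4-parameter Hill curve.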

Test [1] relates to Zika virus NS2B-NS3 protease (linked construct). The test can be described thus: Confirmatory screen NINDS AMC qHTS for Zika virus inhibitors (AID 1347152).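 Also: top concentration of the series differs between compounds; 0% = no-inhibitor control and -100% = no-enzyme control; nearly all actives have a fitted effect of over 70% in size.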 In short, it runs like this: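 IC50s from 4-parameter Hill fits of percent inhibition, based on AMC fluorescence gain (340/450 nm) over 15 min with 10 microM Bz-Nle-KRR-AMC. Enzyme: 1 nM linked NS2B-NS3 in Tris-HCl pH 8.0; 15-min compound preincubation.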

The subject of test [2] is Zika virus NS2B-NS3 protease (unlinked complex). The experiment in a line: Confirmatory screen GU AMC qHTS for Zika virus inhibitors (AID 1347153).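 Also: percent inhibition with 0% = no inhibitor control and 100% = no enzyme control; nearly all actives have a fitted effect of over 70% in size.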 A digest of the protocol:
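Unlinked NS2B-NS3 complex (25 nM) in 10 mM Tris-HCl pH 8.0, 0.01% Tween 20 preincubated 15 min with compound, then 10 microM Bz-Nle-KRR-AMC (Km 18.3 µM). Fluorescence change over 15 min, normalized, Hill-fitted.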

Test [3] deals with Zika virus NS2B-NS3 protease. The test can be described thus: Primary screen GU AMC qHTS for Zika virus inhibitors (AID 1347154). Also: potency is read from the fitted curve at half-maximal effect; nearly all actives have a fitted effect of over 70% in size. In short, it runs like this: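 Fluorogenic AMC-substrate cleavage by noncovalent NS2B-NS3 protease complex (25 nM, pH 8.0 Tris buffer with Tween 20) followed for 15 minutes at room temperature (~20% conversion). Percent inhibition from ex340/em450 signal change, fitted by 4-parameter Hill equation.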

Test [4] in a line: Confirmatory screen NINDS Rhodamine qHTS for Zika virus inhibitors (AID 1347161).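 Also: purified Zika NS2B-NS3 protease with linked NS2B cofactor domain and Rhodamine110 peptide substrate; plate controls were no-inhibitor control for no effect and no-enzyme control for full effect; nearly all actives have a fitted effect of over 60% in size.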 A digest of the protocol: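 Enzyme (25 nM, linked NS2B-NS3) was preincubated 15 min with compound in 10 mM Tris-HCl pH 8.0, 0.01% Tween 20. Rhodamine110 substrate (1.5 microM) was then added and fluorescence read at start and after 15 min.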
Test [5] can be described thus: Vero cells viability qHTS for Zika virus inhibitors (AID 1347167). Also: potency is read from the fitted curve at half-maximal effect. In short, it runs like this:
(§1)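 Compounds were tested in concentration series on cells grown in DMEM containing 4% FBS. After 24 to 48 hours, cellular ATP was measured by luminescence with CellTiter Glo.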

Test [6] is described as follows: HepG2 cells viability qHTS for Zika virus inhibitors (AID 1347168). Also: % is scaled to controls: 0 for no effect and ±100 for the full control effect. A digest of the protocol:
as §1

In test [7] the test system is Zika virus NS2B-NS3 protease (unlinked). The experiment in a line: Optimization of GU AMC qHTS for Zika virus inhibitors: Unlinked NS2B-NS3 protease assay (AID 1347151). Also: nearly all actives have a fitted effect of over 80% in size. Also: potency is read from the fitted curve at half-maximal effect.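 As to activity change, negative = inhibition: 0% = no-inhibitor control and -100% = no-enzyme control.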 In short, it runs like this: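 Fluorescence gain (340/450 nm) over 15 min at room temperature, ~20% conversion, gave percent inhibition fitted to a 4-parameter Hill equation; enzyme was unlinked NS2B-NS3 (25 nM final), pH 8.0 Tris buffer.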

Test [8] is described as follows: Tertiary RLuc qRT-PCR qHTS assay for Zika virus inhibitors (AID 1347169). Also: nearly all actives have a fitted effect of over 55% in size. Also: potency is read from the fitted curve at half-maximal effect. As to activity change, negative = inhibition: top concentration of the series differs between compounds; % is scaled to controls: 0 for no effect and ±100 for the full control effect. In short, it runs like this:
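Orthogonal cell-based readout: luminescence measured 1-1.5 hrs after adding live-cell Renilla substrate to Vero cells that had been infected with ZIKV-RLuc (MOI 1-2) post-compound, incubated 48-72 hrs at 37 degrees C.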

Test [9] concerns the target N-terminal Xaa-Pro-Lys N-methyltransferase 1 (Homo sapiens) (UniProt Q9BV86). The experiment in a line: qHTS Assay for Inhibitors of N-terminal methyltransferase 1 (NTMT1): LOPAC validation of the NTMT1 SAHH-coupled ThioGlo3 Assay (AID 1347143). In short, it runs like this:
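Inhibition of NTMT1 methylation of peptide SPKRIA is followed by converting SAH with SAHH and labelling the released thiol with ThioGlo3. Plates are read at 340/450nm before and 30 min after reagent addition, both at room temperature.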

Test [10] can be described thus: ZIKV-mCherry secondary qHTS for Zika virus inhibitors (AID 1347158). Also: top concentration of the series differs between compounds. A digest of the protocol:
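Vero, 5,000 cells/well, o/n 37 °C; cpd pin-transferred in DMSO; ZIKV-mCherry MOI 1, 48-72 h 37 °C; 32% PFA stock fix, Hoechst; imaged 10x DAPI/mCherry; mCherry+ threshold 450 RFU; % infection.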

Test [11] relates to Zika virus NS2B-NS3 protease (linked construct). The test can be described thus: 384 well plate NINDS Rhodamine confirmatory qHTS for Zika virus inhibitors (AID 1347164).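 Also: fluorescence from protease cleavage of Ac-LKRR-rhodamine 110 substrate; potency is read from the fitted curve at half-maximal effect; nearly all actives have a fitted effect of over 65% in size.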 A digest of the protocol:
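Fluorescence at 485/538 nm was measured 25 minutes after adding 10 microM Ac-LKRR-Rd substrate, in the dark at room temperature. The protease (5, 30 or 60 nM final) had been preincubated ~15 minutes with compound; aprotinin as control.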

Test [12] concerns the target Catechol O-methyltransferase (Homo sapiens) (UniProt P21964). The test can be described thus: Confirmatory Screen for Target Class Profiling of Small Molecule Inhibitors of Methyltransferases (AID 1745852; calls by dose curve; also: potency is read from the fitted curve at half-maximal effect). As to conditions: MTase-Glo luminescence, SAH detection, recombinant enzyme; measured here: COMT max response; stronger effect = lower value.
The target in test [13] is Guanidinoacetate N-methyltransferase (Homo sapiens) (UniProt Q14353). Described as above. The conditions noted are these: activity change, negative = inhibition: at 57.3 µM (top of the series) unless noted.
The target of test [14] is Nicotinamide N-methyltransferase (Homo sapiens) (UniProt P40261). Described as above. As to conditions: MTase-Glo luminescence, SAH detection, recombinant enzyme; measured here: NNMT max response; stronger effect = lower value.
Chain of Nicotinamide N-methyltransferase (Homo sapiens) (P40261 whole entry, looked up): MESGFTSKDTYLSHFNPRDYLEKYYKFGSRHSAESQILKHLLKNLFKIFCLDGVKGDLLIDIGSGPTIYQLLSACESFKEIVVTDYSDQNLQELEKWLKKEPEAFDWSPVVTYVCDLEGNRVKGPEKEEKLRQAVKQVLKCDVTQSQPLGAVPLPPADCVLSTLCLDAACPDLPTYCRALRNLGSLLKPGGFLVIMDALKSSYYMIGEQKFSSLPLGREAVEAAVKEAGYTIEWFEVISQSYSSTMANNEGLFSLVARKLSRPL
The target of test [15] is Phenylethanolamine N-methyltransferase (Homo sapiens) (UniProt P11086). Described as above. As to conditions: MTase-Glo luminescence, SAH detection, recombinant enzyme; measured here: PNMT max response; stronger effect = lower value.
Chain of Phenylethanolamine N-methyltransferase (Homo sapiens) (P11086 whole entry, looked up): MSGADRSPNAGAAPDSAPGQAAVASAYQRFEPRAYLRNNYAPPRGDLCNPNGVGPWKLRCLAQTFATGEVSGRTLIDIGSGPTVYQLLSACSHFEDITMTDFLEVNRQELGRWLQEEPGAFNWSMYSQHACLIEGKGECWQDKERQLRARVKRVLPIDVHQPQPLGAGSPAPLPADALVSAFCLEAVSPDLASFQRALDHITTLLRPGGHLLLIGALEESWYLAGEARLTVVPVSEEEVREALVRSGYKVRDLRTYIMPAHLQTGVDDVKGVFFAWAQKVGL
Test [16] concerns Zika virus NS2B-NS3 protease (linked). The experiment in a line: 384 well plate NINDS AMC confirmatory qHTS for Zika virus inhibitors (AID 1347163).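 Also: linked protease at 5 30 or 60 nM final depending on run; fluorescence of AMC released from Ac-VKTGKR-AMC peptide cleaved by the protease; top concentration of the series differs between compounds; 0% = no-inhibitor control and -100% = no-enzyme control; nearly all actives have a fitted effect of over 50% in size.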 A digest of the protocol: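 Linked NS2B-NS3 protease (final 5 nM, 30 nM or 60 nM) was preincubated with compounds (final up to 1 mM) for ~15 minutes. Ac-VKTGKR-AMC substrate (final 30 microM) then reacted for 25 minutes at room temperature in the dark. Fluorescence (ex 355/em 460 nm) was normalized to no-enzyme and no-inhibitor controls.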

Chain of Furin (Homo sapiens) (P09958 whole entry, looked up): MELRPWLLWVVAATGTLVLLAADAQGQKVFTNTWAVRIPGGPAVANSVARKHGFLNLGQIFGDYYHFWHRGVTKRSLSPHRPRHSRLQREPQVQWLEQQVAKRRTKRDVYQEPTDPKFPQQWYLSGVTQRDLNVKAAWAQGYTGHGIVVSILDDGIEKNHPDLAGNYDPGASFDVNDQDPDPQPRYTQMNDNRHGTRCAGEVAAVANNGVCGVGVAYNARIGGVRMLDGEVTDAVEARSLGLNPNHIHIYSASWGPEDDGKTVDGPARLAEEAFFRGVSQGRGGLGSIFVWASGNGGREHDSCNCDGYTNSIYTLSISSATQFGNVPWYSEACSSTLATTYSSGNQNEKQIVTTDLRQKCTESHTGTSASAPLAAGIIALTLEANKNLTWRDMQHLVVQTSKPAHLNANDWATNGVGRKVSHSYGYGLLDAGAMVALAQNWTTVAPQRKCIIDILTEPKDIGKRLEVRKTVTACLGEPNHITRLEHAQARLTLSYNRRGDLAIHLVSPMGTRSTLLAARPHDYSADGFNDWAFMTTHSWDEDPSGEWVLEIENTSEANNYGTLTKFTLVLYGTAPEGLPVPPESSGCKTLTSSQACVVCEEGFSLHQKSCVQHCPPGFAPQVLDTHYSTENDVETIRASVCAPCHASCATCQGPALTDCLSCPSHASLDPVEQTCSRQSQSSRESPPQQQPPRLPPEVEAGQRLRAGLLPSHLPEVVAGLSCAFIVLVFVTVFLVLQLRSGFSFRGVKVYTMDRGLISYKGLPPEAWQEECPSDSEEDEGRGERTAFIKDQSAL
Chain of N-terminal Xaa-Pro-Lys N-methyltransferase 1 (Homo sapiens) (Q9BV86 whole entry, looked up): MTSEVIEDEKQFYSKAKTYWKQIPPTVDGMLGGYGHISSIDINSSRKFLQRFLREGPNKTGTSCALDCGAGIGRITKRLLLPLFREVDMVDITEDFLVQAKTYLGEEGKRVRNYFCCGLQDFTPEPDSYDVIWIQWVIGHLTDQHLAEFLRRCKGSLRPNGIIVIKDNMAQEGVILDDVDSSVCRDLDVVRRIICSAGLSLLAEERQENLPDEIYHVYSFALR
Chain of Catechol O-methyltransferase (Homo sapiens) (P21964 whole entry, looked up): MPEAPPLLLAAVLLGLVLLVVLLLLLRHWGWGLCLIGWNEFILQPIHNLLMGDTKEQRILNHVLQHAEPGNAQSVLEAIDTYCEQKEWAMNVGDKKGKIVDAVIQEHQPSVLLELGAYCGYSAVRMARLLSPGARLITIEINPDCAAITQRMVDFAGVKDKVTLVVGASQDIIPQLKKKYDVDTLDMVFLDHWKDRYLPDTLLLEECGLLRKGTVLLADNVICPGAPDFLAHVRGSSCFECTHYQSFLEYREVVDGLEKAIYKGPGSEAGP

As for `CCOC(=O)O[C@H](C)OC(=O)C1N2C(=O)[C@H](NC(=O)[C@H](N)c3ccccc3)C2SC1(C)C` (stereo partly drawn), the Potency result (in the test with Furin (Homo sapiens); in [1]; in test [2]; in [4]; in test [5]; in [6]) was “inactive” throughout. The Potency in test [3] is 26.7 µM (active).
With `CCOc1ccc(C2C(=O)N(C3CCCCC3)CC(=O)N2Cc2ccc(F)cc2)cc1OC` (stereo not drawn), the Potency result (with Furin (Homo sapiens); in test [7]; in test [5]; in test [6]) was “inactive” throughout. The Potency in test [8] was 8.29 µM (active).
Take `CSc1nc(N)c2ncn([C@@H]3O[C@H](COP(=O)(O)OP(=O)(O)OP(=O)(O)O)C(O)[C@H]3O)c2n1` (stereo partly drawn): the Potency in [9] is 50.1 µM (active).
With `O=C(O)c1cccc(-c2cccc(C(F)(F)F)c2)c1`, the Potency result (in the test with Furin (Homo sapiens); in test [1]; in test [2]; in test [10]) was “inactive” each time. Also, in test [11], the Potency was 501 µM (active).
Regarding `O=C(O)c1ccc(-c2cccc(C(F)(F)F)c2)cc1`, the Potency entry (with Furin (Homo sapiens); in test [1]; in test [2]; in test [10]; in test [8]) was “inactive” each time.
Turning to `Nc1ncnc2c1ncn2[C@@H]1O[C@H](C[C@@H](N)CC[C@H](N)C(=O)O)[C@@H](O)[C@H]1O`, the Potency entry (with Furin (Homo sapiens); in test [7]; in [5]; in test [6]; in test [8]) was “inactive” throughout. Also, the activity was -81.8% in [12], -74.5% in test [14] and -86.5% in test [15]. In addition, the Potency in [13] was 21.7 µM (active).
Take `CC(=O)NC(CC(C)C)C(=O)NC(CC(C)C)C(=O)NC(C=O)CCCN=C(N)N` (stereo not drawn): the Potency result with Furin (Homo sapiens) was “inactive”.
Regarding `NC(N)=Nc1ccc(O[C@H]2C[C@@H](Oc3ccc(N=C(N)N)cc3)[C@H](N=C(N)N)C[C@@H]2N=C(N)N)cc1`, the Potency with Furin (Homo sapiens) was 1.26 µM (active).
Consider `CCOc1ccc(C(=O)Nc2cccc(C(=O)OCc3cc(=O)n4nc(C5CC5)sc4n3)c2)cc1`, for which the Potency with Furin (Homo sapiens) was 52.7 µM (active).
Regarding `Oc1cc2ccccc2c2ccccc12`, the Potency result (in the test with Furin (Homo sapiens); in test [10]; in [16]) was “inactive” each time. Moreover, the Potency in test [7] is 44.1 µM (active); in [11], 447 µM (active); in [5] it was 19 µM (active); in test [8] it was 6.02 µM (active).
For `O=C(Nc1cccc2ccccc12)O[C@@H]1CO[C@H]2[C@@H]1OC[C@@H]2NS(=O)(=O)c1ccc2ccccc2c1`, the Potency with Furin (Homo sapiens) was 69.8 µM (active). Besides, the Potency result in [1] and in test [2] was “inactive” throughout.
Turning to `O=C(Nc1cccc2ccccc12)O[C@@H]1CO[C@H]2[C@@H]1OC[C@@H]2NS(=O)(=O)c1cccc2cccnc12`, the Potency entry (with Furin (Homo sapiens); in [1]; in [2]) was “inactive” each time.
